Bioassay records from PubChem BioAssay.
DRD3 agonist: agonists of human D3 dopamine receptor; P35462; D3R DiscoveRx beta-arrestin cells, luminescence, 90 min; max activation, %; 0.58% of 410,000 active; AID 652048; in the data active = max activation above about 30%
Target sequence (P35462 whole entry, looked up): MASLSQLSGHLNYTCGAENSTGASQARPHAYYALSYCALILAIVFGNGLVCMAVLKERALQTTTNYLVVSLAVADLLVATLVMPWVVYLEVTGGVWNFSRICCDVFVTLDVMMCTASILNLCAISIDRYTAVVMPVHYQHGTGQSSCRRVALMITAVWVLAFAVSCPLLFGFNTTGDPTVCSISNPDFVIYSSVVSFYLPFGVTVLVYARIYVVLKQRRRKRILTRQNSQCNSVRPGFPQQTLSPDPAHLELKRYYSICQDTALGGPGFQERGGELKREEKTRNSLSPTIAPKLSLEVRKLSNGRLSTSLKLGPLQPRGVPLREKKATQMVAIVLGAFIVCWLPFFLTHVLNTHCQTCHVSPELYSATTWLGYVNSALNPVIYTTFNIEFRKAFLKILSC
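Agonist-mode cell screen: cells plated at 1500/well and incubated overnight at 37 °C, then exposed to library compounds for 90 min at 37 °C. Detection reagent was added for 30–60 min at room temperature, and luminescence was read.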
DRD3 antagonist: D3 dopamine receptor (human) antagonism. AID 652054. 2.5% of 360,000 active. D3R cells, DiscoveRx beta-arrestin luminescence, antagonist mode; active compounds read low. max response, negative = inhibition, %. P35462; in the data active = max response below about -50%; inconclusive = no clear call, values can overlap the other calls
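Cells expressing the human receptor were seeded at 1500 cells/well, incubated overnight at 37 degrees C in 5% CO2, then exposed to library compounds with dopamine controls for 90 minutes at 37 degrees C before luminescent detection.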
D1 PAM: enhances dopamine response at the human D1 receptor; P21728; HEK293 TREx D1 cells, calcium flux, dopamine EC20 potentiation; potentiation, % at 10 µM; 0.036% of 360,000 active; AID 504651; in the data active = potentiation above about 30%
D1 antag: antagonists of human D1 dopamine receptor. AID 504652. HEK293 TREx D1 cells, calcium flux, dopamine EC80; active compounds read low. activity change, negative = inhibition, % at 10 µM. P21728. 3.2% of 360,000 active; in the data active = activity change below about -30%
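Cells carrying a force-coupled, tetracycline-inducible human D1 receptor report calcium flux. Each well gets a 10 s baseline, compound with 180 s monitoring, then an EC80 dopamine stimulus with a second 180 s kinetic read.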
D1 agonist: agonists of human D1 dopamine receptor. HEK293 T-REx D1 cells, calcium flux, agonist mode. activation, % at 2 µM. 1% of 360,000 active. AID 504660. P21728; in the data active = activation above about 30%
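Agonism was scored from calcium flux recorded over 180 s (1 read/s) after pintool compound addition, following a 10-cycle baseline. Cells were inducible force-coupled HEK293 TREx D1, plated overnight at 30 C and loaded with no-wash calcium dye.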
Large screens that a line does not name were inactive. The list is not random: actives were taken first. Their share in the collection is about 6%.

COC(=O)CCN1CCC(c2cc(-c3cccc(C(F)(F)F)c3)n[nH]2)CC1	none
CSc1ccccc1NC(=O)COc1nsnc1N1CCOCC1	none
Cc1ccc(Cl)cc1NC(=O)C(C)n1nnc2sc3c(c2c1=O)CCCC3 (configuration not stated)	none (no result: DRD3 antagonist)
O=C(CCc1nc(-c2cccs2)no1)Nc1cccc([N+](=O)[O-])c1	D1 antag -33.9 (no result: DRD3 antagonist)
CCN(C[C@H]1N[C@@](CC)(C(=O)OC)[C@H]2C(=O)N(Cc3ccccc3)C(=O)[C@@H]12)C(=O)c1ccc(F)cc1	none (no result: D1 PAM, D1 antag, D1 agonist)
Cc1ccc(C)c(S(=O)(=O)N2CCN(C(=O)Cc3c(F)cccc3Cl)CC2)c1	none
CCCN1C2CCCC1CC(NC(=O)c1ccc(Br)cc1)C2 (configuration not stated)	D1 antag -48
C=CCN1C(=O)CN=C1Nc1cccc(C)c1	none
COc1ccc(C(=O)CSc2n[nH]c(-c3ccco3)n2)cc1	DRD3 antagonist -59.1
CCN1CCN(C(=S)c2ccc(Cl)c(Cl)c2)CC1	DRD3 antagonist -51
COc1ccccc1-c1cc(C(=O)Nc2sc3c(c2C#N)CCC(C)C3)c2ccccc2n1 (configuration not stated)	DRD3 antagonist -63
CCC(C)(C)n1nnnc1C(c1cccc(C#N)c1)N1CCN(c2cc(C)ccc2C)CC1 (configuration not stated)	DRD3 antagonist -60
COc1ccc2cc(CNc3ccc(C)cc3)c(=O)n(CC(=O)Nc3cccc(Cl)c3C)c2c1	none (no result: DRD3 antagonist)
Cc1ccc(S(=O)(=O)N2CCN(CCNC(=O)C(=O)Nc3ccc(F)cc3)CC2)cc1	DRD3 agonist 32
Cc1ccc(C(=O)Nc2ccc(Oc3cccc(C(F)(F)F)c3)nc2)cc1	D1 antag -31
Cc1ccc(Cl)cc1N1CCN(CC(=O)NC2CCCc3ccccc32)CC1 (configuration not stated)	none
C/C(=N\Nc1ccccc1[N+](=O)[O-])c1ccccc1O	none
CN1CCN(C2=Cc3ccccc3Sc3cc(F)ccc32)CC1	D1 antag -62.2
COc1ccc(S(=O)(=O)N2CCC(n3c(C(F)(F)F)nc4cccnc43)CC2)cc1OC	none (no result: DRD3 antagonist)
COC(=O)c1cc(NC(=O)c2sc3ncn(Cc4cccc(F)c4)c(=O)c3c2C)cc(C(=O)OC)c1	none (no result: DRD3 antagonist)
CC(C)(C)OC(=O)Cc1nnc(C(C(=O)OCc2ccccc2)c2ccccc2)o1 (configuration not stated)	none (no result: DRD3 agonist, DRD3 antagonist)
CCCCOc1ccc(Br)cc1/C(C)=N/NC1=NCCN1	none
Cc1noc(C)c1S(=O)(=O)N1CCN(c2ccccc2Cl)CC1	none
COc1cccc(N2CCN(c3ccc4nnc(CCC(=O)O)n4n3)CC2)c1	none (no result: DRD3 antagonist)
Cc1cccc(C)c1-n1nnnc1C(c1cccs1)N1CCN(C/C=C/c2ccccc2)CC1 (configuration not stated)	DRD3 antagonist -84.0 (no result: D1 PAM, D1 antag, D1 agonist)
COc1cccc(N=Nc2c(N)[nH]n3c(=O)cc(-c4ccccc4)nc23)c1	D1 antag -39.7
CCOc1ccc(CNC(=O)C2CCN(S(=O)(=O)c3ccc4c(ccn4C)c3)CC2)cc1	none (no result: DRD3 antagonist)
COc1ccc(NC(=O)CCN2CCCCCC2)c(OC)c1	DRD3 antagonist -55.1
CCc1nc2c(OCCC3CCCCC3)cccn2c1N(C)C(=O)C(C)C	DRD3 antagonist inconclusive (no result: D1 PAM, D1 antag, D1 agonist)
COCc1cc(C)nc(N2CCNCC2)c1C#N	DRD3 antagonist -56
CN(Cc1nc2ccccc2c(=O)[nH]1)C(=O)c1ccccc1OCc1ccc(Cl)cc1	D1 antag -32
CCc1cccc(CC)c1NC(=O)CN(C)S(=O)(=O)c1ccc2c(c1)n(C)c(=O)c(=O)n2C	none (no result: DRD3 antagonist)
COC(=O)c1sc(NC(=O)c2c(C)noc2C)nc1C	D1 antag -33
COc1ccc(-c2nc(CSCC(=O)N3CCN(c4ccc(F)cc4)CC3)c(C)o2)cc1	D1 antag -33.0 (no result: DRD3 antagonist)
CCCOc1cccc(C(=O)N2CCCCC2CCN2CCCCC2)c1 (configuration not stated)	none (no result: DRD3 antagonist)
C=CCn1c(SCC(=O)Nc2ccc(C(=O)O)cc2)nc2sc(C)c(C)c2c1=O	none
CC1(C)OC(=O)C2(Cc3c(F)cccc3N3CCCC32)C(=O)O1 (configuration not stated)	none (no result: DRD3 agonist, DRD3 antagonist)
COc1ccc(C(CNC(=O)Cc2ccccc2Cl)N2CCCCC2)cc1 (configuration not stated)	DRD3 antagonist -86.3
Cc1ccc(CSC2=Nc3ccccc3C3=NC(CCC(=O)NC4CCCCC4)C(=O)N23)cc1 (configuration not stated)	none (no result: DRD3 antagonist)
N=C1c2ccccc2CN1c1ccc(N2CCOCC2)c(S(=O)(=O)Nc2ccc(Cl)cc2)c1	D1 agonist 83.3 (no result: DRD3 agonist, DRD3 antagonist)
O=C(c1ccco1)N1CCN(C/C=C/c2ccccc2)CC1	DRD3 antagonist -109
Cc1ccc(NC(=O)CSc2nnc(COc3ccc(Cl)cc3)o2)cc1	none (no result: DRD3 antagonist)
CCc1nn(CC(=O)NCCCN2CCOCC2)c(=O)c2cc3sccc3n12	DRD3 antagonist inconclusive
COCCCNC(=O)c1ccc(N2CCOCC2)c(NS(=O)(=O)c2ccc(OC)cc2)c1	DRD3 antagonist -73
CC(=O)Oc1cccc(C)c1	none (no result: DRD3 antagonist, D1 PAM, D1 antag, D1 agonist)
COc1cccc(CNC(=O)CCc2cn(Cc3ccccc3Cl)c3ccccc23)c1	D1 agonist 33.1 (no result: DRD3 antagonist)
Cc1cc(C)n(/N=C/c2cc([N+](=O)[O-])ccc2O)c(=O)c1	DRD3 antagonist -67.4
O=C(O)c1ccc2c(c1)C(=O)N([C@H](Cc1ccc(C(F)(F)F)cc1)C(=O)O)C2=O	D1 antag -47.8 (no result: DRD3 agonist, DRD3 antagonist)
CC(CN(C)C)CN1c2ccccc2Sc2ccccc21 (configuration not stated)	D1 antag -89, D1 agonist 38
CCCCN(CCCC)C(=O)c1c[nH]c2ccc(S(=O)(=O)Nc3cccc(Cl)c3C)cc2c1=O	none (no result: DRD3 antagonist)
CC(C)(C)c1ccc(/C=N/N2CCN(c3ccccn3)CC2)cc1	DRD3 agonist 30
CC(C)(Cc1ccccc1)NC(=O)C(=O)c1cn(CC(=O)N2CCOCC2)c2ccccc12	DRD3 antagonist -70
CCN(CC)CCCNc1cc(C)c(C#N)c2nc3ccccc3n12	none (no result: D1 PAM, D1 antag, D1 agonist)
Cc1cccc(C(=O)NCC(=O)N2CCN(S(=O)(=O)c3ccccc3)CC2)c1	none
CC(C)COc1ccc(C(=O)Nc2sc3c(c2C(=O)O)CC(C)(C)OC3)cc1	D1 antag -31
CCOc1ccc(NC(=O)CC2C(=O)OCCN2CC)cc1 (configuration not stated)	none (no result: DRD3 antagonist)
CCN(CC)C(=O)CSc1nc2c(sc(=S)n2-c2ccc(C)cc2C)c(=O)[nH]1	D1 antag -40.6
CCS(=O)(=O)c1nc(S(=O)(=O)c2ccc(C)cc2)c(N2CCN(CCO)CC2)s1	none
CC(C)CCN(C(=O)Nc1ccc(Cl)c(Cl)c1)C1CCN(C(C)C)CC1	none (no result: DRD3 antagonist)
Cc1cc(NC(=O)CSc2nnc(-c3ccccc3)c(-c3ccccc3)n2)no1	D1 antag -77.7
COc1cc(C(=O)Nc2cc3c(cc2C)n(C)c(=O)c(=O)n3C)cc(OC)c1OC	none (no result: DRD3 antagonist)
O=C(COC(=O)Cc1ccccc1F)Nc1ccc2c(c1)OCCO2	none
